Assay results as given in the supplement of paper PMC9135407.
Structures can show the parent of a compound that is named as a salt. About 620 (11%) of roughly 5,800 compounds showed activity. Shown is part of a subset that was picked to be rich in actives. Unmarked numbers belong to inactive results.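 Rule for the calls: active = score above a cut-off or among the top three wells of a plate; in these data no inactive exceeds 0.85.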

Test system: primary human hepatic stellate cells (donor 1)
Assay: scaled lipid accumulation score (0 = DMSO-like, 1 = nortriptyline-like); higher = stronger HSC inactivation (lipid re-accumulation), active = hit call of the paper
Conditions: 48 h
[1] = library stock concentration: 1 mM
[2] = library stock concentration: 3.33 mM
[3] = library stock concentration: 10 mM
[4] = library stock concentration: 80 uM
[5] = library stock concentration: 400 uM
[6] = library stock concentration: 2 mM

NC(=O)OCC(O)COc1ccc(Cl)cc1 (stereo not drawn) [Chlorphensin carbamate]
scaled lipid accumulation score: ≤ 0

CCOc1c2c(c(OCC)c3ccccc13)C(=O)N(c1ccc(CC(=O)NS(=O)(=O)c3ccccc3)cc1)C2
scaled lipid accumulation score [1]: ≤ 0

CCCCC/C=C\C/C=C\C/C=C\C/C=C\CCCCNC(=O)c1ccc(O)cc1
scaled lipid accumulation score [1]: ≤ 0

CCCCC(C)CC(O)/C=C/C1C(O)CC(O)C1CCCCCCC(=O)O (stereo not drawn) [17,20-dimethyl Prostaglandin F1.alpha.]
scaled lipid accumulation score [1]: ≤ 0

Nc1cccc2c1CN(C1CCC(=O)NC1=O)C2=O (stereo not drawn) [Lenalidomide (CC-5013)]
scaled lipid accumulation score [2]: 0.003
scaled lipid accumulation score [3]: ≤ 0

Nc1cccc2c1CN(C1CCC(=O)NC1=O)C2=O (stereo not drawn) [Lenalidomide]
scaled lipid accumulation score [4]: 0.004
scaled lipid accumulation score [5]: 0.005
scaled lipid accumulation score [6]: ≤ -0.001
scaled lipid accumulation score [3]: ≤ -0.001

Nc1nc2[nH]cnc2c(=S)[nH]1 [Thioguanine]
scaled lipid accumulation score [3]: ≤ 0
scaled lipid accumulation score (library stock concentration: 12 mM): ≤ 0

O=C(NCCCCCCNC(=O)ON=C1CCCCC1)ON=C1CCCCC1
scaled lipid accumulation score [3]: 0.062
scaled lipid accumulation score (library stock concentration: 12.7 mM): 0.056

CNC(=O)c1ccc(Nc2cc(Nc3ccccc3S(=O)(=O)C(C)C)c3cc[nH]c3n2)nc1
scaled lipid accumulation score [4]: 0.027
scaled lipid accumulation score [5]: 0.02
scaled lipid accumulation score [6]: 0.04
scaled lipid accumulation score [3]: ≤ 0

Cc1coc2c1C(=O)C(=O)c1c-2ccc2c(C)cccc12 [Tanshinone I]
scaled lipid accumulation score [2]: ≤ 0
scaled lipid accumulation score [3]: ≤ 0

CCCCC/C=C\C/C=C\C/C=C\C/C=C\CCCC(=O)O [Arachidonic acid (20:4, n-6)]
scaled lipid accumulation score [1]: ≤ -0.021

CCCCC/C=C\C/C=C\C/C=C\C/C=C\CCCC(=O)O [Arachidonic Acid]
scaled lipid accumulation score [1]: ≤ 0

COc1ccc(N(C(=O)Oc2cc(C(=O)Nc3cccc(C(F)(F)F)c3)ccc2C)c2ccnc(Nc3ccc(N4CCN(C)CC4)cc3)n2)c(OC)c1
scaled lipid accumulation score [4]: 0.07
scaled lipid accumulation score [5]: 0.248
scaled lipid accumulation score [6]: 0.495
scaled lipid accumulation score [3]: 0.396

Cc1ccc(C(=O)Nc2cccc(C(F)(F)F)c2)cc1-c1ccc2nc(NCCN3CCOCC3)ncc2c1 [listing 1 of 2 here]
scaled lipid accumulation score [5]: ≤ -0.005
scaled lipid accumulation score [6]: 0.748

Cc1ccc(C(=O)Nc2cccc(C(F)(F)F)c2)cc1-c1ccc2nc(NCCN3CCOCC3)ncc2c1 [listing 2 of 2 here]
scaled lipid accumulation score [3]: 1.34 (active)

CCCCCC(=O)/C=C/C=O [4-oxo-2-Nonenal]
scaled lipid accumulation score [1]: ≤ 0

COc1ccc(-c2cc(=O)c3c(O)cc(O)cc3o2)cc1 [Acacetin]
scaled lipid accumulation score: ≤ 0
scaled lipid accumulation score [3]: ≤ -0.027

Cc1cc(Nc2ncc(Cl)c(Nc3ccccc3S(=O)(=O)C(C)C)n2)c(OC(C)C)cc1C1CCNCC1
scaled lipid accumulation score [2]: 0.582
scaled lipid accumulation score [3]: 0.131

Cc1cc(Nc2ncc(Cl)c(Nc3ccccc3S(=O)(=O)C(C)C)n2)c(OC(C)C)cc1C1CCNCC1 [Ceritinib]
scaled lipid accumulation score [4]: 0.312
scaled lipid accumulation score [5]: 0.357
scaled lipid accumulation score [6]: 0.663
scaled lipid accumulation score [3]: ≤ 0

CN(C)S(=O)(=O)c1ccc2c(c1)/C(=C/c1cc3c([nH]1)CCCC3)C(=O)N2 [listing 1 of 3 here]
scaled lipid accumulation score [2]: 0.613

O=C1Nc2ccccc2/C1=C\c1c(Cl)[nH]c2ccccc12
scaled lipid accumulation score [4]: ≤ -0.001
scaled lipid accumulation score [5]: ≤ -0.001
scaled lipid accumulation score [6]: ≤ -0.001
scaled lipid accumulation score [3]: 0.116

O=C1Nc2ccc(Br)cc2/C1=C/c1cc2c([nH]1)CCCC2 [VEGF Receptor 2 Kinase Inhibitor II]
scaled lipid accumulation score [2]: 0.454

CN(C)S(=O)(=O)c1ccc2c(c1)/C(=C/c1cc3c([nH]1)CCCC3)C(=O)N2 [listing 2 of 3 here]
scaled lipid accumulation score [1]: 0.413 (active)

COc1cc(OC)c(C=C2C(=O)Nc3ccccc32)c(OC)c1
scaled lipid accumulation score [2]: ≤ 0
scaled lipid accumulation score [3]: ≤ 0

CN(C)S(=O)(=O)c1ccc2c(c1)/C(=C/c1cc3c([nH]1)CCCC3)C(=O)N2 [listing 3 of 3 here]
scaled lipid accumulation score [3]: 0.958 (active)

CCCCC[C@H](O)CC[C@@H]1[C@@H](CCCCCCC(=O)O)[C@@H](O)C[C@H]1O [13,14-dihydro Prostaglandin F1.alpha.]
scaled lipid accumulation score [1]: ≤ 0

NCc1c[nH]c(=S)n1C1CCc2c(F)cc(F)cc2C1 [(R)-Nepicastat HCl]
scaled lipid accumulation score [2]: ≤ 0
scaled lipid accumulation score [3]: 0.361

CC(=NNC(=S)N1CCC1)c1ccccn1
scaled lipid accumulation score [2]: 0.164
scaled lipid accumulation score [3]: 0.375
